NadD block: inhibitors of S. aureus NadD, primary screen, biochemical, colorimetric, uHTS; Nicotinate-nucleotide adenylyltransferase NadD (Staphylococcus aureus N315); purified NadD enzyme, colorimetric absorbance read-out; inhibition, % at 20 µM; actives 0.78% (n = 360,000); AID 602399, 2012; in the data active = inhibition above about 26%
MsrA act: bovine MsrA enzyme activators, primary screen, biochemical, absorbance, HTS. actives 0.3% (n = 360,000). purified bovine MsrA, absorbance read-out. activation, % at 10.6 µM. Methionine sulfoxide reductase A (Bos taurus); in the data active = activation above about 7.5%;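 note: 0% = vehicle and 100% = reference activator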
rCAG RNA binder: binders of r(CAG) RNA repeats, primary screen, biochemical, fluorescence | actives 1.3% (n = 370,000) | r(CAG) RNA repeat, TO-PRO-1 dye displacement fluorescence | inhibition, % at 3 µM | AID 651821, 2012;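 active = inhibition above the plate cutoff, the mean of all test compounds on that plate plus 3 SD, cut at about 35% in these data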;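 note: 0% = DMSO alone and 100% = 100 µM mitoxantrone as full dye displacement; higher means more dye released from RNA so lower well fluorescence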
MsrA inh: bovine MsrA enzyme inhibitors, primary screen, biochemical, absorbance, HTS; AID 651718, 2012; purified bovine MsrA, absorbance read-out; inhibition, % at 15.5 µM; actives 0.75% (n = 360,000); in the data active = inhibition above about 4.5%;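 note: 0% = vehicle wells with enzyme and 100% = reference inhibitor wells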
rCAG bind conf: small molecules binding CAG repeat RNA – biochemical, fluorescence, confirmation | shares compounds with rCAG RNA binder | r(CAG) RNA repeat, TO-PRO-1 dye displacement fluorescence | inhibition, % at 3 µM | actives 70% (n = 4,300) | AID 652065, 2013;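 active = inhibition above a per-plate cutoff, the mean inhibition of sample wells plus 3 SD, cut at about 35% in these data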;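 note: loss of TO-PRO-1 fluorescence as compound displaces dye from 1x1 AA loop RNA; 0% = DMSO only wells and 100% = 100 µM mitoxantrone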
dCAG dye counter: displacement of TO-PRO-1 from CAG DNA duplex, counter-screen for rCAG RNA repeat binder project, biochemical, fluorescence, TO-PRO-1 dye, d(CAG) DNA oligo. shares compounds with rCAG RNA binder. d(CAG) DNA oligo TO-PRO-1 dye displacement. inhibition, % at 3 µM. actives 94% (n = 4,300). AID 652068, 2013;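 active = inhibition above its plate's cutoff, the mean test-well inhibition plus 3 SD, cut at about 4.8% in these data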;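 note: 0% = DNA dye mix with DMSO and 100% = 100 µM mitoxantrone; hits displace the dye from DNA and so lower well fluorescence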
The depositor's hits bear a star; · = no result given. Rows were chosen to be rich in hits. Some 2.7% of all compounds tested hit in one or more screens of this group.

SMILES	NadD block	MsrA act	rCAG RNA binder	MsrA inh	rCAG bind conf	dCAG dye counter
CN(Cc1ccccc1)C(=O)c1ccc(NC(=O)Cc2cccc(NC(=O)C3CCCN(C(=O)C4CCC4)C3)c2)cc1 (stereo unspecified)	3.3	-5.7	-2.6	0.0	·	·
Nc1nc(Sc2ccc([N+](=O)[O-])c3nonc23)c2[nH]cnc2n1	13.9	-5.6	25.2	3.0	·	·
O=C(N=C1SC2CS(=O)(=O)CC2N1c1cccc(Cl)c1Cl)C1CC1 (stereo unspecified)	-4.7	-3.3	0.7	-1.6	·	·
Cc1ccc(S(=O)(=O)N2[C@@H](c3ccc(C#N)cc3)C(C(=O)O)=C[C@H]2CC2CCCC2)cc1	11.1	-0.1	68.8*	0.2	59.1*	24.8*
COc1ccc(C=NNc2ccc([N+](=O)[O-])cc2S(=O)(=O)Nc2ccccc2C(=O)O)cc1OC	16.1	-2.4	90.3*	1.4	93.6*	75.0*
O=C(O)CN1C(=O)/C(=C/c2ccsc2)SC1=S	-2.8	-4.2	2.2	2.8	·	·
N#C/C(=C\c1c[nH]c2ccccc12)C(=O)NC1CCCC1	-1.9	-7.0	4.8	0.1	·	·
O=C(O)c1ccc(N/N=C/c2ccc(-c3cccc(Cl)c3)o2)cc1	0.4	-6.3	62.5*	1.5	49.7*	15.9*
O=[N+]([O-])c1ccccc1C=Nn1c(-c2cc(-c3ccccc3)n[nH]2)n[nH]c1=S	·	·	47.3*	·	53.1*	18.9*
CCOC(=O)CSc1nnc(-c2cc(OC)c(OC)c(OC)c2)o1	2.7	-2.3	-6.0	1.7	·	·
CCOC(=O)c1c(NC(=O)C2C3C=CC(C3)C2C(=O)O)sc2c1CC(C)CC2 (stereo unspecified)	10.3	-0.5	48.3*	2.7	53.5*	14.4*
Cc1cc(-c2n[nH]c(=S)n2N=Cc2cccc(Oc3ccccc3)c2)n[nH]1	·	·	45.7*	·	31.2	7.9*
Cc1cccc(NC(=S)N/N=C/c2c[nH]c3ccccc23)c1	3.7	-7.7	35.6*	3.5	23.3	13.9*
COc1ccc(-c2ccc(CN3C(C(C)C)C(=O)N(Cc4cn(CC5CCCCC5)nn4)CCS3(=O)=O)cc2)cc1 (stereo unspecified)	2.5	-3.5	11.1	2.5	·	·
CCCc1cc(=O)[nH]c(SCC(=O)Nc2nc(-c3ccccc3)cs2)n1	6.0	-4.1	44.5*	1.7	56.2*	19.4*
Cc1ccc(S(=O)(=O)N2[C@@H](c3ccccc3F)C(C(=O)O)=CC[C@H]2c2ccc(C(C)C)cc2)cc1	13.1	0.5	76.8*	-0.9	81.1*	47.1*
CCCCC(=O)Nc1nnc(S(=O)(=O)N(CC)c2ccc(OC)cc2)s1	-3.8	-0.6	5.5	1.1	·	·
CC(=O)O[C@@H]1[C@@H](OC(C)=O)[C@H](n2ccc3cc([N+](=O)[O-])ccc32)OC[C@@H]1OC(C)=O	-5.2	-7.8	-2.1	1.9	·	·
COc1ccccc1Cc1c(-c2ccco2)nc2c3ccccc3ccn12	13.0	-0.8	11.4	0.3	·	·
COc1ccc(-c2cc(-c3cccs3)c(C#N)c(SCC(=O)NCc3ccccc3)n2)cc1	6.7	-3.2	0.5	0.6	·	·
Cc1nc(C(F)(F)F)ccc1C(=O)N1CCC(C)(C(=O)NS(=O)(=O)C2CC2)C1 (stereo unspecified)	-0.1	-3.2	1.4	-1.2	·	·
O=C(CSc1nc2ccccc2c(=O)n1Cc1ccccc1)Nc1ccc(Br)cc1C(=O)O	5.1	-3.6	66.2*	0.6	83.5*	55.7*
O=C1/C(=C/c2cccnc2)SC(=S)N1CC1CCCO1 (stereo unspecified)	6.0	-5.6	-4.3	1.1	·	·
CCCn1cnc2c(Sc3c([N+](=O)[O-])ncn3C)nc(N)nc21	-0.9	-1.4	0.0	4.5	·	·
COCCNC(=O)C1Nc2ccc(C(F)(F)F)cc2C2C=CCC12 (stereo unspecified)	-2.0	-2.5	44.3*	-0.5	1.9	2.0
COc1ccc([N+](=O)[O-])cc1NC(=S)NC(NC(=O)C(c1ccccc1)c1ccccc1)C(Cl)(Cl)Cl (stereo unspecified)	25.9	-2.3	46.9*	1.1	38.7*	23.4*
CCc1nnc(NS(=O)(=O)c2ccc(NC(=S)NC(=O)c3ccc(F)cc3)cc2)s1	2.8	-6.3	63.7*	1.6	52.0*	19.0*
